Laboratory results: PubChem BioAssay (NCATS)
Records with an inconclusive call do not appear. The source made the active and inactive calls. Calls come from the whole dose curve; as a rule, active = well fitted inhibition curve with a large enough effect; inconclusive = small, poorly fitted or top-dose-only effect; inactive = flat fitted curve, though single readings scatter.

What was measured:
Assay in all cases: qHTS profiling for inhibitors of Plasmodium falciparum proliferation (AID 504749); note: nearly all actives have a fitted effect of over 60% in size
[1] = test system: CP260; settings: P. falciparum in erythrocytes, SYBR Green DNA, 72 h; series mostly up to 28.7 µM
Method in brief: (§1)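 Infected RBCs, 0.3% parasitemia/2.5% Hct final; cpd 72 h, 37 C, 5% CO2; lysis buffer with saponin/triton/SYBR Green I, o/n RT dark; FI 485/535; norm. to artemisinin (0.29 uM) and DMSO.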

[2] = test system: CP262; settings: P. falciparum in erythrocytes, SYBR Green DNA, 72 h; series mostly up to 28.7 µM
Method in brief: as §1

[3] = test system: CP265; settings: P. falciparum in erythrocytes, SYBR Green DNA, 72 h; series mostly up to 12.8 µM
Method in brief: as §1

[4] = test system: CP268; settings: P. falciparum in erythrocytes, SYBR Green DNA, 72 h; series mostly up to 28.7 µM
Method in brief: as §1

[5] = test system: CP269; settings: P. falciparum in erythrocytes, SYBR Green DNA, 72 h; series mostly up to 28.7 µM
Method in brief: as §1

[6] = test system: CP286; settings: P. falciparum in erythrocytes, SYBR Green DNA, 72 h; series mostly up to 28.7 µM
Method in brief: as §1

[7] = test system: CP291; settings: P. falciparum in erythrocytes, SYBR Green DNA, 72 h; series mostly up to 28.7 µM
Method in brief: as §1

[8] = test system: CP297; settings: P. falciparum in erythrocytes, SYBR Green DNA, 72 h; series mostly up to 28.7 µM
Method in brief: as §1

[9] = test system: CP305; settings: P. falciparum in erythrocytes, SYBR Green DNA, 72 h; series mostly up to 28.7 µM
Method in brief: as §1

[10] = test system: CP315; settings: P. falciparum in erythrocytes, SYBR Green DNA, 72 h; series mostly up to 28.7 µM
Method in brief: as §1

[11] = test system: CP325; settings: P. falciparum in erythrocytes, SYBR Green DNA, 72 h; series mostly up to 28.7 µM
Method in brief: as §1

[12] = test system: CP329; settings: P. falciparum in erythrocytes, SYBR Green DNA, 72 h; series mostly up to 28.7 µM
Method in brief: as §1

[13] = test system: CP335; settings: P. falciparum in erythrocytes, SYBR Green DNA, 72 h; series mostly up to 12.8 µM
Method in brief: as §1

[14] = test system: DIV14; settings: P. falciparum in erythrocytes, SYBR Green DNA, 72 h; series mostly up to 28.7 µM
Method in brief: as §1

[15] = test system: DIV30; settings: P. falciparum in erythrocytes, SYBR Green DNA, 72 h; series mostly up to 28.7 µM
Method in brief: as §1

[16] = test system: Dd2; settings: P. falciparum in erythrocytes, SYBR Green DNA, 72 h; series mostly up to 28.7 µM
Method in brief: as §1

[17] = test system: ECU; settings: P. falciparum in erythrocytes, SYBR Green DNA, 72 h; series mostly up to 28.7 µM
Method in brief: as §1

[18] = test system: FAB9; settings: P. falciparum in erythrocytes, SYBR Green DNA, 72 h; series mostly up to 28.7 µM
Method in brief: as §1

[19] = test system: GB4; settings: P. falciparum in erythrocytes, SYBR Green DNA, 72 h; series mostly up to 28.7 µM
Method in brief: as §1

[20] = test system: HB3; settings: P. falciparum in erythrocytes, SYBR Green DNA, 72 h; series mostly up to 28.7 µM
Method in brief: as §1

[21] = test system: ICS; settings: P. falciparum in erythrocytes, SYBR Green DNA, 72 h; series mostly up to 28.7 µM
Method in brief: as §1

[22] = test system: JCK; settings: P. falciparum in erythrocytes, SYBR Green DNA, 72 h; series mostly up to 28.7 µM
Method in brief: as §1

[23] = test system: N140; settings: P. falciparum in erythrocytes, SYBR Green DNA, 72 h; series mostly up to 28.7 µM
Method in brief: as §1

[24] = test system: P93_24; settings: P. falciparum in erythrocytes, SYBR Green DNA, 72 h; series mostly up to 28.7 µM
Method in brief: as §1

[25] = test system: P94_40; settings: P. falciparum in erythrocytes, SYBR Green DNA, 72 h; series mostly up to 28.7 µM
Method in brief: as §1

[26] = test system: PAD; settings: P. falciparum in erythrocytes, SYBR Green DNA, 72 h; series mostly up to 28.7 µM
Method in brief: as §1

[27] = test system: PC26; settings: P. falciparum in erythrocytes, SYBR Green DNA, 72 h; series mostly up to 28.7 µM
Method in brief: as §1

[28] = test system: TAB109; settings: P. falciparum in erythrocytes, SYBR Green DNA, 72 h; series mostly up to 12.8 µM
Method in brief: as §1

[29] = test system: TAB113; settings: P. falciparum in erythrocytes, SYBR Green DNA, 72 h; series mostly up to 28.7 µM
Method in brief: as §1

[30] = test system: TAB165; settings: P. falciparum in erythrocytes, SYBR Green DNA, 72 h; series mostly up to 28.7 µM
Method in brief: as §1

[31] = test system: W2; settings: P. falciparum in erythrocytes, SYBR Green DNA, 72 h; series mostly up to 12.8 µM
Method in brief: as §1

Measured: Potency
Potency is the fitted concentration of half-maximal effect.

O=[As]O[As]=O (stereo unspecified)
inactive: [2]
active: [1] 6.31 µM | [3] 12.6 µM | [4] 15.1 µM | [5] 6.01 µM | [6] 8.91 µM | [7] 6.75 µM | [8] 9.53 µM | [9] 8.49 µM | [10] 13.5 µM | [11] 6.75 µM | [12] 15.1 µM | [13] 7.57 µM | [14] 6.01 µM | [15] 8.49 µM | [16] 7.94 µM | [17] 8.91 µM | [18] 11.2 µM | [19] 8.49 µM | [20] 11.2 µM | [21] 7.08 µM | [22] 11.2 µM | [23] 7.94 µM | [24] 5.01 µM | [25] 7.08 µM | [26] 8.91 µM | [27] 15.1 µM | [28] 7.08 µM | [29] 7.94 µM | [30] 6.31 µM | [31] 4.26 µM
